Bioassay records from PubChem.
Only some compounds are listed: those with a hit (about 8.3% of all), similar ones and a draw of the others.
LASV entry inh – inhibitors of Lassa virus binding or cell entry. Lassa virus pseudotype entry inhibition, cell reporter. Potency, µM (titrated, usually from 37.9 µM), for the others: at the highest dose activity change, negative = inhibition, usual class: inhibitors. 300,000 compounds, 1.2% hits; calls by dose curve; tested in HEK293 cells; also: potency is read from the fitted curve at half-maximal effect; nearly all actives have a fitted effect of over 50% in size
HCMV antiviral – inhibitors of human cytomegalovirus; HFF cells, HCMV-luciferase reporter, 72 h; hits give low values; activity change, negative = inhibition, % at 57.5 µM; 410,000 compounds, 4.5% hits; AID 1259415; in the data active = activity change below about -60%; inconclusive = no clear call, values can overlap the other calls; inactive = above about -39%
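Steps: HFFs plated, 16 h 37C; compounds added; HCMV-luciferase added to MOI 1 PFU/cell; 72 h 37C; OneGlo reagent, 5 min room temperature; luminescence read, normalized to controls.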
HCV inhibitor – HCV inhibition; Huh7.5.1 HCVcc-Cre infection, luciferase reporter, 44 h; Potency, µM (series often up to 41.8 µM), for inactives: top-dose activity change, negative = inhibition, usual class: inhibitors; 340,000 compounds, 3.4% hits; AID 651820; also: potency is read from the fitted curve at half-maximal effect
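Cells seeded at 1,000/well and cultured 4 h, then compounds added followed by HCVcc-Cre virus (~0.5 moi). After 44 h further culture, luciferase substrate was added, plates held 15 min at room temperature, and luminescence read for 15 sec.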
Marburg entry inh – Marburg virus entry inhibition; AID 540276; Marburg virus pseudotyped entry inhibition, cell reporter; Potency, µM (top dose mostly 37.8 µM), for the others: at the highest dose activity change, negative = inhibition, usual class: inhibitors; 300,000 compounds, 1.8% hits; calls by dose curve; tested in HEK293 cells; also: potency is read from the fitted curve at half-maximal effect
FMDV antiviral – antivirals against foot and mouth disease virus. FMDV antiviral cell-based qHTS. Potency, µM (doses to about 57.9 µM), for inactives: at the highest dose activity change, negative = inhibition, usual class: inhibitors. 410,000 compounds, 1.2% hits. AID 1159524; calls by dose curve; tested in HEK293T cells; also: read-out not given here; potency is read from the fitted curve at half-maximal effect; nearly all actives have a fitted effect of over 45% in size
FBPA Giardia inh – blocks Giardia fructose-bisphosphate aldolase activity. purified Giardia FBPA. A8B2U2. Potency, µM (highest dose often 59.6 µM), without a hit: at the highest dose activity, negative = inhibition, most hits filed as inhibitors. 290,000 compounds, 0.71% hits. AID 2451; also: potency is read from the fitted curve at half-maximal effect; nearly all actives have a fitted effect of over 55% in size
Target sequence (A8B2U2 whole entry, looked up): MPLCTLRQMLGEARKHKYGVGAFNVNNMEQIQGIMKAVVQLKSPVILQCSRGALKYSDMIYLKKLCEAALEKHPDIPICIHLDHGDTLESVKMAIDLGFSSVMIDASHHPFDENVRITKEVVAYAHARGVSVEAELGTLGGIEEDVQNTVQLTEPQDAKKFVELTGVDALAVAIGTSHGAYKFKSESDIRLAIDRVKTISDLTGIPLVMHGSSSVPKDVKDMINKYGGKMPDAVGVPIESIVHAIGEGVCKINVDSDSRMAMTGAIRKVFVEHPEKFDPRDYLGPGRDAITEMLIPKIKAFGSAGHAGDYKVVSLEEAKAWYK
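Giardia FBPA (40 nM reagent) was preincubated 10 min at RT with compound (up to 57.5 uM final), then substrate plus GAPDH/TPI/NAD/arsenate coupling system with diaphorase/resazurin was added; resorufin fluorescence (525/598 nm) was read after 20 min.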
* marks the source's active call; other numbers are inactive results; ? = inconclusive; . = no result shown; [ ] = dose if it differs, or a comment. Unless noted, calls follow the shape of the dose curve; as a rule, active = well fitted curve in the direction sought with a large enough effect; inconclusive = small, poorly fitted or top-dose-only effect, or another doubt; inactive = no such curve, though single readings can be large; an effect the other way counts as inactive or inconclusive. % is scaled to controls: 0 for no effect and ±100 for the full control effect.

SMILES	LASV entry inh	HCMV antiviral	HCV inhibitor	Marburg entry inh	FMDV antiviral	FBPA Giardia inh
Cn1cccc1C(=O)N1CCC2(CCCN(c3ncccn3)C2)CC1	.	.	.	.	-11%	6%
CCn1c(SCc2cccc(Br)c2)nnc1-c1nonc1NC(C)=O	9%[46.1 µM]	-14	.	3%[46.1 µM]	-28%	.
Cc1oc2ncn(CC(C)C)c(=O)c2c1C(=O)Nc1cc(F)ccc1F	-7%[46.1 µM]	6	.	.	3%	.
Cc1ccccc1C(=O)Nc1ccc(-c2nc3ccc(C(=O)c4ccccc4)cc3[nH]2)cc1	?	?	11µM*	?	?	0%
Cc1c(O)ccc2c(-c3ccccc3)cc(=O)oc12	.	-71*	-9%	.	-26%	7%
CCCCn1cc[n+](C)c1	.	.	.	.	.	-1%
Cc1nonc1C(=O)N/N=C/c1ccc([N+](=O)[O-])o1	.	?	?	.	-20%	?
CC1(C)C(=O)C(c2ccccc2)=C2CN3C(=O)N(CCc4ccccc4)C(=O)C3(Cc3ccccc3)C=C21 (centres undefined)	.	.	.	.	.	-8%
CCCCC/C=C\C/C=C\C/C=C\C/C=C\CCCC(=O)C(F)(F)F	.	.	.	.	.	-9%
Nc1c(S(=O)(=O)O)cc(Nc2ccc(Cl)cc2)c2c1C(=O)c1ccccc1C2=O	.	.	.	.	-18%	-9%
COc1ccc(-n2c(SCC(=O)Nc3ncc(Cl)cc3Cl)nc3ccccc32)cc1	.	.	.	.	.	-13%
CCOCCCNC(=O)c1[nH]c2cc(C)ccc2c1Sc1ccc(Cl)cc1	2%[46.1 µM]	10	.	?	3%	.
O=C(NCc1ccccc1)c1nc(S(=O)(=O)Cc2ccccc2)ncc1Cl	?	-78*	-25%	-7%[46.1 µM]	32µM*	.
Cc1ccc(/C=N/n2c(COc3ccccc3)n[nH]c2=S)cc1	.	-36	?	.	-10%	20%
CC[C@]1(C(=O)OC)[C@H]2C(=O)N(C)C(=O)[C@H]2[C@H]2CN=C(SCc3ccc(Cl)cc3)N21	.	-34	-5%	.	-16%	.
Fc1ccc(CN2CCCCCCC2)cc1	0%	6	3%	8%	-21%	-27%
COc1ccc(-c2cc(-c3ccccc3)n3ncnc3n2)cc1	-23%	11	?	?	?	4%
O=C(Nc1ccccc1-c1nc2ccccc2o1)c1ccc2c(c1)OCCO2	.	.	.	-1%	.	.
Cc1nc(COc2ccc(C(=O)Nc3ccccc3N3CCOCC3)cc2)cs1	10%[46.1 µM]	6	11µM*	-13%[46.1 µM]	7%	8%
CCOC(=O)c1c(NC(=S)N2CCN(C)CC2)sc2c1CCN(C(=O)OCC)C2	-16%[46.1 µM]	-99*	6.3µM*	?	-19%	-10%
C=C1C[C@@]23CC[C@H]4[C@@](C)(CCC[C@@]4(C)C(=O)OC4OC(CO)C(O)C(O)C4O)[C@@H]2CC[C@]1(OC1OC(CO)C(O)C(O)C1OC1OC(CO)C(O)C(O)C1O)C3 (some centres undefined)	25%	.	.	1%	.	.
CCCc1nnc2c(N(C)S(=O)(=O)c3ccc(C)cc3)nc3ccccc3n12	0%	-69*	11%	-3%	-10%	-5%
COc1ccc(S[C@@H]2C[C@@H](C(=O)Nc3ccc4nccnc4c3)N(C3Cc4ccccc4C3)C2)cc1	.	.	.	.	10%	.
COc1ccc(C(=O)Cn2cc[n+](C)c2)cc1	-28%	-8	11µM*	-24%	2%	-2%
Cc1ccc(S(=O)(=O)c2nc(S(=O)(=O)c3ccccc3)sc2N2CCN(CCO)CC2)cc1	.	-98*	-8%	.	20%	2%
SMILES	LASV entry inh	HCMV antiviral	HCV inhibitor	Marburg entry inh	FMDV antiviral	FBPA Giardia inh
CCOC(=O)CCN1C(=O)[C@H]2[C@H]3[C@H](O)[C@H](O)C/C(=N/NC(=O)OCc4ccc(OC)cc4)[C@@H]3CC[C@@H]2C1=O	.	.	.	12%[14.2 µM]	.	3%[12.9 µM]
Cc1ccc(Nc2nc(N)nc(CCl)n2)cc1	?	-108*	-81%	?	7%	-10%
COc1cc2c(cc1OC)C(c1ccc(Cl)cc1)N(c1cccc(C#N)c1)C(=O)C2 (centres undefined)	?	14	.	-45%[46.1 µM]	-22%	.
CC(C)c1ccc(Nc2ncnc3onc(-c4ccc(F)cc4)c23)cc1	?	-24	.	.	-15%	.
O=C(Nc1ccc(-c2nc3ccccc3o2)cc1)c1ccc2c(c1)OCO2	3%	-108*	?	-8%	7%	1%
CC(=O)Nc1sc2c(c1C(N)=O)CCN(Cc1ccccc1)C2	-21%[46.1 µM]	-21	0%	-1%[46.1 µM]	-20%	-6%
CC(=O)Nc1ccc(S(=O)(=O)N2CCc3nc(-c4ccccc4)c4c(c3C2)CO[C@@H](C)C4)cc1	?	.	.	?	.	6%[12.9 µM]
CCN(CC)CCC(O)(c1ccccc1)C1CCCCC1 (centres undefined)	.	32	-10%	.	-17%	4%
O=C(NCC1Cc2cc(F)cc(-c3cccnc3)c2O1)c1cnn(-c2ccccc2)c1 (centres undefined)	.	.	.	.	-2%	.
CCOc1ccc(CCNC(=O)c2ccc3nc(N4CCOCC4)sc3c2)cc1OCC	-13%	?	?	-5%[46.1 µM]	14µM*	6%
CN(C)CCN(C)CCc1ccc(Cl)c(Cl)c1	.	.	.	.	-11%	-2%
CSc1nc2ccc(Cl)cc2[nH]1	20%	-33	?	-4%	16%	2%
